The values that follow come from PubChem BioAssay (NCI).

The structures appear in SMILES notation. The panel holds about 83,000 compounds, 20% with a hit somewhere; the sample as a whole holds those more often.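 Testing used 96-well plates and a 48-hour single-concentration exposure. Example: -40 means 40% of the starting cells died.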 A number with no mark means an inactive call. Active and inactive are the calls of the source. How the source made its calls: active means growth percent below 10; inactive means the rest.

Among the test systems are NCI-H23 lung; NCI-H226 lung; NCI-H322M lung; HOP-62 NSCLC; NCI-H460 lung; HOP-92 NSCLC; NCI-H522 lung; A549/ATCC NSCLC; 786-0 renal; COLO 205 colon; DU-145 prostate; K-562 leukemia; MALME-3M melanoma; MDA-MB-231 breast; RXF 393 renal; SF-268 CNS; SF-295 CNS; SF-539 CNS; UACC-257 melanoma; M14 melanoma.
Assay in all cases: NCI-60 one-dose screen, 48 h (100 = growth as untreated, 0 = no growth, -100 = all killed)
Conditions in all cases: 10 µM unless noted

In the case of `CN(C)S(=O)(=O)c1ccc(-c2nc(C(Cl)Cl)nc3cc(-c4ccc(F)cc4)nn23)cc1`, the growth in the test with NCI-H23 lung was -3.27% (active); in the test on NCI-H226 lung, 45.4%; in the test with NCI-H322M lung, 31%; in the test on HOP-62 NSCLC it was 9.75% (active); with NCI-H460 lung, 1.94% (active); in the test with HOP-92 NSCLC it was 14.6%. In addition, the growth in the test with NCI-H522 lung was -16.5% (active); in the test with A549/ATCC NSCLC, 7.5% (active); in the test on 786-0 renal, 72.6%; in the test with COLO 205 colon, 2.25% (active); with DU-145 prostate it was 5.97% (active); in the test with K-562 leukemia, 8.44% (active). Further, the growth was -11.5% (active) with MALME-3M melanoma; 1.26% (active) with MDA-MB-231 breast; -19.2% (active) in the test on RXF 393 renal; 19.4% with SF-268 CNS; 21.8% with SF-295 CNS; 31.7% in the test on SF-539 CNS. Besides, the growth in the test on UACC-257 melanoma was 52.4%; with M14 melanoma, 1.95% (active).

Consider `O=c1c2cc(-c3ccc(F)cc3F)ccc2n(O)c(=O)n1-c1cccc(C(F)(F)F)c1`, for which the growth in the test with NCI-H23 lung was -2.77% (active); in the test with NCI-H226 lung it was 14.3%; in the test with NCI-H322M lung, 5.99% (active); in the test with HOP-62 NSCLC, -9.23% (active); with NCI-H460 lung, 6.68% (active); in the test with HOP-92 NSCLC it was -30% (active). The growth in the test on NCI-H522 lung is -14.2% (active); in the test on A549/ATCC NSCLC it was 6.74% (active); in the test with 786-0 renal, 30.9%; with COLO 205 colon it was 73.9%; in the test on DU-145 prostate it was 25.5%; in the test with K-562 leukemia, 3.41% (active). Also, the growth in the test on MALME-3M melanoma was -12.2% (active); in the test on MDA-MB-231 breast, -10.3% (active); with RXF 393 renal it was 3.38% (active); with SF-268 CNS, 17.4%; in the test on SF-295 CNS, -11.2% (active); in the test with SF-539 CNS, 21.1%. For the same compound, the growth is -8.3% (active) in the test with UACC-257 melanoma and 17.6% in the test with M14 melanoma.

For `CN(C)S(=O)(=O)c1ccc(-c2nc(C(Cl)Cl)nc3cc(-c4ccccc4)nn23)cc1`, the growth is 85% with NCI-H23 lung; 96% with NCI-H226 lung; 99% in the test on NCI-H322M lung; 70.7% in the test on HOP-62 NSCLC; 89% in the test on NCI-H460 lung; 79% in the test on HOP-92 NSCLC. In addition, the growth in the test with NCI-H522 lung is 89.6%; in the test with A549/ATCC NSCLC, 82.6%; in the test with 786-0 renal it was 90.6%; in the test on COLO 205 colon, 69.5%; with DU-145 prostate, 79.2%; with K-562 leukemia, 52.2%. For the same compound, the growth was 15.3% in the test with MALME-3M melanoma; 48.8% in the test on MDA-MB-231 breast; 84.4% in the test on RXF 393 renal; 88.2% in the test with SF-268 CNS; 86.7% in the test with SF-295 CNS; 77.8% with SF-539 CNS. Also, the growth is 105% with UACC-257 melanoma and 74% in the test with M14 melanoma.

With `CCOC(=O)c1c(NC(=O)c2cccc(C(F)(F)F)c2)sc2c3c(ccc12)OCN(C)C3`, the growth with NCI-H23 lung was 83.6%; with NCI-H226 lung, 77.8%; in the test with NCI-H322M lung, 18%; with HOP-62 NSCLC, -87.6% (active); in the test with NCI-H460 lung, -75.9% (active); in the test with HOP-92 NSCLC it was 15.2%. In addition, the growth in the test on NCI-H522 lung was -15% (active); in the test with A549/ATCC NSCLC, -77.7% (active); in the test with 786-0 renal, -71.9% (active); with COLO 205 colon it was -57.6% (active); in the test on DU-145 prostate, -16.8% (active); in the test on K-562 leukemia, -64.1% (active). The growth with MALME-3M melanoma was -53.9% (active); with MDA-MB-231 breast it was -95.9% (active); in the test on RXF 393 renal it was -91.4% (active); with SF-268 CNS it was -57.3% (active); in the test on SF-295 CNS, 44.6%; in the test on SF-539 CNS, -0.959% (active). Besides, the results for the growth with UACC-257 melanoma and with M14 melanoma were 30.8% and -17% (active), respectively.

Regarding `FC(F)(F)c1cc(Br)cc(-c2cc(-c3ccc4c(c3)OCCO4)[nH]n2)c1`, the growth in the test with NCI-H23 lung was 40.1%; with NCI-H226 lung it was 53.8%; in the test with NCI-H322M lung, 45.4%; with HOP-62 NSCLC, 52.2%; in the test on NCI-H460 lung, 5.69% (active); in the test on HOP-92 NSCLC, 32%. Also, the growth is 20.5% in the test on NCI-H522 lung; 22.1% with A549/ATCC NSCLC; 28.3% in the test on 786-0 renal; -12.9% (active) in the test with COLO 205 colon; 23.8% in the test on DU-145 prostate; 14.6% in the test with K-562 leukemia. Besides, the growth with MALME-3M melanoma was 48.4%; with MDA-MB-231 breast, 1.68% (active); in the test on RXF 393 renal, 31.6%; in the test on SF-268 CNS it was 41.7%; with SF-295 CNS, 12.3%; in the test on SF-539 CNS, -5.31% (active). The growth was 80.4% with UACC-257 melanoma and 20.1% in the test on M14 melanoma.

`CN1CCN(c2ccc(Nc3nc(NCCNS(=O)(=O)c4ccc5ccccc5c4)c4sccc4n3)cc2)CC1`: the growth is 84.3% in the test on NCI-H23 lung; 98.4% in the test on NCI-H226 lung; 83.7% with NCI-H322M lung; 97.5% in the test on HOP-62 NSCLC; 74.3% in the test on NCI-H460 lung; 47.8% with HOP-92 NSCLC. Moreover, the growth with NCI-H522 lung is 87.4%; in the test with A549/ATCC NSCLC, 84.3%; in the test on 786-0 renal it was 56.3%; in the test with COLO 205 colon, 13.3%; with DU-145 prostate, 84%; in the test with K-562 leukemia, 1.59% (active). For the same compound, the growth with MALME-3M melanoma was 2.39% (active); in the test with MDA-MB-231 breast it was 74.3%; with RXF 393 renal it was 29.4%; in the test on SF-268 CNS it was 63.3%; with SF-295 CNS, 102%; in the test on SF-539 CNS, 65%. The growth in the test with UACC-257 melanoma is 65.7%; in the test with M14 melanoma, -82.6% (active).

With `C#CCOc1ccccc1/C=N/Nc1nc(-c2ccc(Cl)cc2)cs1`, the growth with NCI-H23 lung was 83.3%; with NCI-H226 lung it was 82.8%; in the test with NCI-H322M lung, 90.6%; in the test with HOP-62 NSCLC it was 96%; in the test on NCI-H460 lung, 97.7%; with HOP-92 NSCLC, 88.2%. Further, the growth in the test with NCI-H522 lung was 87.8%; in the test on A549/ATCC NSCLC, 101%; in the test on 786-0 renal it was 102%; in the test on COLO 205 colon, 109%; in the test on DU-145 prostate it was 104%; with K-562 leukemia, 86.2%. Also, the growth in the test with MALME-3M melanoma is 97.2%; in the test with MDA-MB-231 breast it was 86.4%; with RXF 393 renal, 102%; in the test on SF-268 CNS, 98.9%; in the test on SF-295 CNS, 109%; in the test with SF-539 CNS it was 89.5%. The growth in the test on UACC-257 melanoma is 102%; with M14 melanoma, 94%.

As for `NC1C2CCC1CN(c1cnc(C(=O)Nc3cc(F)cc4cccnc34)cn1)C2` (stereo not given), the growth in the test on NCI-H23 lung is 75.1%; with NCI-H226 lung, 75.7%; in the test with NCI-H322M lung it was 84.3%; with HOP-62 NSCLC, 81.2%; in the test with NCI-H460 lung, 68.1%; with HOP-92 NSCLC it was 47.9%. Also, the growth in the test on NCI-H522 lung was 72.3%; in the test on A549/ATCC NSCLC, 68.6%; with 786-0 renal, 67%; with COLO 205 colon, -0.393% (active); with DU-145 prostate it was 71.2%; with K-562 leukemia, 3.9% (active). Also, the growth with MALME-3M melanoma was 49.5%; in the test with MDA-MB-231 breast, 39.4%; in the test on RXF 393 renal, 61.6%; in the test on SF-268 CNS, 73.5%; in the test on SF-295 CNS it was 76.3%; in the test with SF-539 CNS, 64.6%. Also, the growth was 98.3% in the test on UACC-257 melanoma and 48.4% with M14 melanoma.
